# Measured values reported in PubChem BioAssay (Tox21).
# Values joined by “and” are separate entries in the source; they are usually repeats but may differ in a detail not shown here. Equal entries are not always repeated. Records with an inconclusive call do not appear. Entries that show only a call come without a potency. Where a structure was tested more than once in an assay, its records may differ in their call. Active and inactive are the calls of the source. Calls come from the whole dose curve; as a rule, active = well fitted cell-killing curve with a large enough effect in the repeat runs; inconclusive = weak or mixed curves, or effect the other way; inactive = flat fitted curve, though single readings scatter.
# Experiment: Caspase-3/7 induction in HepG2 cells by small molecules, qHTS cell viability counter screen (AID 1346981); note: nearly all actives have a fitted effect of over 30% in size
# Settings: CellTiter-Fluor fluorescence, 17 h; series mostly up to 92.4 µM; activity change, negative = cytotoxicity: at the top concentration
# In short: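 Counter screen for cytotoxicity: HepG2 exposed 16 hr to compounds, then CellTiter-Fluor viability signal (fluorescence, 1 hr reagent incubation).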
# Potency is the fitted concentration of half-maximal effect.
SMILES,Potency,"activity change, negative = cytotoxicity"
CN(C)c1cccc(O)c1,inactive,–
CS(=O)(=O)Nc1ccc([N+](=O)[O-])cc1Oc1ccccc1,54.5 µM (active) and 29.8 µM (active),–
CCCCCCCCC,inactive,–
OC1CCCC1,inactive,–
NS(=O)(=O)c1cc2c(cc1Cl)NC=NS2(=O)=O,inactive,–
Nc1c(S(=O)(=O)O)cc(Br)c2c1C(=O)c1ccccc1C2=O,inactive and 48.6 µM (active),–
OCCOCCOCCOCCO,inactive,–
CC(C)(N=C=O)c1cccc(C(C)(C)N=C=O)c1,inactive,–
CCC(C)C=O (stereo not given),inactive,–
CCOC(=O)/C=C\C(=O)OCC,inactive,–
C=C(C)C(=O)OCCC[Si](OC)(OC)OC,inactive,–
CC(C)(C)C1CCC(O)CC1 (stereo not given),inactive,–
ClC1=C(Cl)C(Cl)(Cl)C(Cl)=C1Cl,–,8.18% (inactive)
Cc1cc(=O)[nH]c(C(C)C)n1,inactive,–
CCCCCC/C=C/CCCCCCCC(=O)O,inactive,–
Cc1ccc(N)c(S(=O)(=O)O)c1,inactive,–
CC1Cc2ccccc2N1NC(=O)c1ccc(Cl)c(S(N)(=O)=O)c1 (stereo not given),inactive,–
CC1(C)CC(N=C=O)CC(C)(CN=C=O)C1 (stereo not given),inactive,–
CC(C)Cc1ccccc1,–,3.08% (inactive)
Cc1ccc(C)c(C)c1,inactive,–
CCCCCCC(C)(C)S,–,6.25% [at 42.5 µM] (inactive)
Oc1ccc(OCc2ccccc2)cc1,inactive,–
O=S(=O)(O)c1cc(S(=O)(=O)O)c2c(N=Nc3ccccc3)c(O)ccc2c1,54.7 µM (active) and 54.5 µM (active),–
O=C1O[C@H](CO)[C@@H](O)[C@H](O)[C@H]1O,inactive,–
C[C@@H]1O[C@@H](OC[C@H]2O[C@@H](Oc3c(-c4ccc(O)c(O)c4)oc4cc(O)cc(O)c4c3=O)[C@H](O)[C@@H](O)[C@@H]2O)[C@H](O)[C@H](O)[C@H]1O,–,-9.93% [at 42.5 µM] (inactive)
